Test results as given in the supplement of paper PMC12819154, “High-throughput peptide-centric local stability assay extends protein–ligand identification to membrane proteins, tissues and bacteria” (Nature Structural & Molecular Biology, 2025).

Target: UniProt P0AEZ1
Test: log2 fold change of tryptic peptide abundance, ligand vs vehicle (limited proteolysis) (log2 ratio); higher = more trypsin-susceptible (destabilized)
Conditions: peptide sequence: DYWNNGIR; peptide start residue: 105; ligand concentration: 5 mM; sample: E. coli desalted lysate; replicate design: treated before aliquoting
Experimental: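 HT-PELSA: desalted E. coli K-12 BW25113 lysate (with 12 mM MgCl2) incubated with 5 mM ATP (pH 7) or water for 30 min at 25 C, then a 4 min trypsin pulse at 22 C. Peptides were quantified by DIA-MS (4 replicates). Value is the peptide log2 fold change (treated/control); negative = stabilized. Scale: negative = ligand-stabilized region.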
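Note: lysate desalted by size exclusion to strip endogenous ATP, peptide intensities built from DIA-NN precursor signals, and peptides missing any value discarded before comparison.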

Sequence of UniProt P0AEZ1 (P0AEZ1 whole entry): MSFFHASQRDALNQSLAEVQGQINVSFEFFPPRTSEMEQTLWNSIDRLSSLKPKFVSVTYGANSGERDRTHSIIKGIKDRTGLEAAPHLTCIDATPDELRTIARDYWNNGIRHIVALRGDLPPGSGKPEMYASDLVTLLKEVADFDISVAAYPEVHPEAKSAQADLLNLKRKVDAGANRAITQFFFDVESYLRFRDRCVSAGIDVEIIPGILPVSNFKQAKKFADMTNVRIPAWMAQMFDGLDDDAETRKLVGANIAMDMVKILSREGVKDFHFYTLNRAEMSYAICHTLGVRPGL

SMILES | log2 fold change
Nc1ncnc2c1ncn2[C@@H]1O[C@H](COP(=O)(O)OP(=O)(O)OP(=O)(O)O)[C@@H](O)[C@H]1O [adenosine 5'-triphosphate] | -1.01
